GPR151 activ = activates the human receptor GPR151. AID 1508602. PathHunter beta-arrestin GPR151 cells, luminescence. Q8TDV0. actives 1% (n = 650,000). activation, % at 11.2 µM; in the data active means activation above about 4.9%;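 further: 0% = median of compound wells and 100% = cells with positive control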
MITF primary = blocks human microphthalmia-associated transcription factor | O75030 | AlphaScreen MITF homodimerization, bead proximity signal | inhibition, % at 2.6 µM | actives 0.91% (n = 650,000); in the data active means inhibition above about 50%;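 further: 0% = vehicle wells with protein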
TEAD-YAP block = TEAD-YAP interaction inhibition; inhibition, % at 9.12 µM; actives 1.4% (n = 640,000); HEK-TIYL cells, TEAD-Gal4/YAP UAS-luciferase luminescence; in the data active means inhibition above about 32%;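 further: 0% = median of test compound wells and 100% = reference inhibitor wells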
FBW7 act = activators of human E3 ligase FBW7. normalized activity (activation), % at 26.1 µM. AlphaScreen FBW7–phospho-cyclin E peptide binding, activator screen. AID 1259310. actives 0.13% (n = 650,000); in the data active means normalized activity above about 1.9%;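 further: purified mutant Fbw7 with reduced substrate affinity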
* hit, by the source's call. In the library only some 3.5% were active in any assay of this set; here they are far more common.

COc1cccc(/C=N/Nc2ccc3ccccc3n2)c1OC was read as GPR151 activ -3, MITF primary -12, TEAD-YAP block 98* and FBW7 act 0.
For N/C(CC(=O)NC1CCCCC1)=N\OCC(=O)NC(c1ccccc1)c1ccccc1 the results were GPR151 activ 1, MITF primary 12, TEAD-YAP block 9 and FBW7 act 0.
`CCC(C)C1N=C2c3ccccc3N=C(SCC(=O)c3ccc(O)c(O)c3)N2C1=O` (stereo not drawn) gave GPR151 activ 0, MITF primary 61*, TEAD-YAP block 0 and FBW7 act 0.
For COc1ccc(O)c(CN2CCN(Cc3ccccc3OC)CC2)c1 the results were GPR151 activ -1, MITF primary 69*, TEAD-YAP block -4 and FBW7 act 0.
`COc1ccc(Cl)cc1S(=O)(=O)NC(C)c1ccccc1` (stereo not drawn) gave GPR151 activ 1, MITF primary 1, TEAD-YAP block -1 and FBW7 act 0.
Screening Nc1c(N2CCCCC2)cnn(-c2ccccc2)c1=O returned GPR151 activ 0, MITF primary -5, TEAD-YAP block -57 and FBW7 act 0.
`CCCOC(=O)C1=C(C)NC2=C(C(=O)CC(c3ccc(OC)c(OC)c3)C2)C1c1cccc(Br)c1` (stereo not drawn) gave GPR151 activ 0, MITF primary -3, TEAD-YAP block 38* and FBW7 act 0.
Cc1nc(NCCNC(=O)c2ccc(F)cc2Cl)cc(N2CCCC2)n1 was read as GPR151 activ 0, MITF primary 13, TEAD-YAP block -3 and FBW7 act 0.
For N#Cc1c(Cl)nc(Nc2ccccc2)c(Cl)c1Cl the results were GPR151 activ 0, MITF primary 12, TEAD-YAP block 33* and FBW7 act 1.
Screening COC(C(=O)Nc1ccnn1C1CCN(Cc2ccccc2C)CC1)c1ccccc1 (stereo not drawn) returned GPR151 activ 5, MITF primary -5, TEAD-YAP block -1 and FBW7 act 0.
Screening COC(=O)CSc1nnc(-c2cccnc2)n1C returned GPR151 activ 0, MITF primary 10, TEAD-YAP block 2 and FBW7 act 1.9*.
Screening CCCNC(=O)CCS(=O)(=O)c1nc(-c2ccc(OC)cc2)cc(C(F)(F)F)n1 returned GPR151 activ 0, MITF primary 3, TEAD-YAP block 10 and FBW7 act 2.1*.
`CCCCCCCCCCCCC[N+](C)(C)Cc1ccccc1` gave GPR151 activ 1, MITF primary 24, TEAD-YAP block 38* and FBW7 act 0.
CCOC(=O)c1cccc(C(=O)NC2=NN(c3ccccc3)C(=O)C2)n1 was read as GPR151 activ 1, MITF primary -25, TEAD-YAP block 0 and FBW7 act 51*.
Screening COc1cc(-c2cnc3ccc(NCc4cccs4)nn23)ccc1O returned GPR151 activ 0, MITF primary 0, TEAD-YAP block 40* and FBW7 act 0.
Screening O=C(Nc1ccc([N+](=O)[O-])cc1)Nc1ccon1 returned GPR151 activ 1, MITF primary 16, TEAD-YAP block 62* and FBW7 act 0.
`CC1Cc2ccccc2N1C(=O)CSc1nnc(-c2ccccc2)n1C` (stereo not drawn) gave GPR151 activ -1, MITF primary -15, TEAD-YAP block 1 and FBW7 act 0.
C(=N\Nc1ccccn1)/c1sc(N2CCCCC2)nc1-c1cccs1 was read as GPR151 activ -1, MITF primary 5, TEAD-YAP block 67* and FBW7 act 0.
`CN1CCN(c2ncn(-c3ccc(Nc4ncc(F)c(-c5cccc(N6CCOCC6)c5)n4)cc3)n2)CC1` gave GPR151 activ 1, MITF primary 17, TEAD-YAP block 62* and FBW7 act 0.
`CC1=CC2=NC(=O)/C(=C\c3ccc([N+](=O)[O-])o3)C(=N)N2O1` gave GPR151 activ 1, MITF primary 65*, TEAD-YAP block 4 and FBW7 act 0.
For CCn1cc(SCC(=O)Nc2ccc(Br)cc2)c2ccccc21 the results were GPR151 activ 1, MITF primary 6, TEAD-YAP block -2 and FBW7 act 0.
Screening Oc1ccc(CCNc2nc(Nc3ccccc3)nc3nc[nH]c23)cc1 returned GPR151 activ 0, MITF primary 7, TEAD-YAP block 52* and FBW7 act 0.
O=c1[nH]c(=O)n(-c2ccccc2F)c(O)c1/C=C1\C=CC=N1 was read as GPR151 activ 0, MITF primary 13, TEAD-YAP block 57* and FBW7 act 0.
For COc1ccc(-c2c(C(F)(F)F)oc3c(CN4CCCCCC4)c(O)ccc3c2=O)cc1OC the results were GPR151 activ -1, MITF primary 15, TEAD-YAP block 0 and FBW7 act 1.
For Cc1ncc(CO)c(/C=N/NC(=O)c2ccccc2F)c1O the results were GPR151 activ 0, MITF primary 32, TEAD-YAP block -33 and FBW7 act -2.
Screening COc1ccccc1NS(=O)(=O)c1ccc(C)cc1[N+](=O)[O-] returned GPR151 activ 3, MITF primary 3, TEAD-YAP block 7 and FBW7 act 0.
`C=CCn1c(=NC(=O)C2=COCCO2)sc2cccc(OC)c21` gave GPR151 activ -1, MITF primary 6, TEAD-YAP block -10 and FBW7 act 0.
Screening COc1cc(C2Nc3cc(C)c(C)cc3NC3=C2C(=O)CC(C)(C)C3)c(Br)c(OC)c1OC (stereo not drawn) returned GPR151 activ -2, MITF primary -7, TEAD-YAP block 2 and FBW7 act 0.
`COCC(=O)N1CCC(Oc2ccc(C(=O)N[C@H]3CCCCNC3=O)cc2)CC1` gave GPR151 activ 0, MITF primary 9, TEAD-YAP block 5 and FBW7 act 0.
Screening CCCCOc1ccc(C(=O)Oc2coc(CSc3nc(C)cc(C)n3)cc2=O)cc1 returned GPR151 activ -1, MITF primary 1, TEAD-YAP block -3 and FBW7 act 0.
CCOC(=O)c1cc(CC)sc1NC(=O)c1cc([N+](=O)[O-])ccc1N1CCCCCC1 was read as GPR151 activ 0, MITF primary 18, TEAD-YAP block -2 and FBW7 act 0.
C1CN(c2nc3nonc3nc2N2CCOCC2)CCO1 was read as GPR151 activ 0, MITF primary 10, TEAD-YAP block 2 and FBW7 act 0.
`O=C(Nc1cc(C(F)(F)F)cc(Cl)n1)C1COc2ccccc2O1` (stereo not drawn) gave GPR151 activ -1, MITF primary 13, TEAD-YAP block 9 and FBW7 act 1.9*.
For CCCCCCCCCC(=O)OC[C@H](CO)OC(=O)CCCCCCCCC the results were GPR151 activ 0 and MITF primary 13.
For COc1ccc2sc(N(Cc3cccnc3)C(=O)c3cccc(C)c3)nc2c1 the results were GPR151 activ 2, MITF primary -9, TEAD-YAP block 40* and FBW7 act 0.
